Source: PubChem BioAssay
Sampled rows, rich in hits. Any-hit rate of the full collection: about 7.3%.
ELG1 genotox: genotoxicity induction in ELG1-luciferase HEK293T cells. HEK293T ELG1-luciferase reporter, luminescence, 16 h. Potency, µM (doses to about 46 µM), most hits filed as activators. hit rate 1.3% among 330,000; also: nearly all actives have a fitted effect of over 60% in size
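Cells (2,000/well) expressing the ELG1-luciferase fusion are dosed by pin tool and kept 16 hr at 37 °C, 5% CO2. Signal comes from ONE-Glo luciferase reagent after 30 min at room temperature.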
NPC1 prom act: activates the NPC1 promoter. AID 485313. hit rate 2.4% among 320,000. Potency, µM (highest dose often 9.22 µM), hits mostly activators. Huh7 NPC1 promoter luciferase reporter, 24 h; also: nearly all actives have a fitted effect of over 60% in size
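NPC1 promoter–luciferase Huh7 cells; 24 h compound; luminescence.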
Luc counter: Kinase-Glo luciferase inhibition (counter-screen); Kinase-Glo luciferase, ATP luminescence, 8 min; Potency, µM (doses to about 38.3 µM), most hits filed as inhibitors; Q27757; hit rate 0.28% among 200,000; also: nearly all actives have a fitted effect of over 60% in size
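Light output from Kinase-Glo luciferase with luciferin and 10 uM ATP in 50 mM imidazole pH 7.2, KCl, MgCl2, Tween 20, BSA; compound pin-delivered, 8-min ambient incubation, then luminescence read.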
Rab9 prom act: activators of Rab9 promoter. Huh7 Rab9 promoter-luciferase reporter, luminescence, 24 h. Potency, µM (titrated, usually from 9.22 µM), actives largely listed as activators. hit rate 2.8% among 320,000. AID 485297; also: nearly all actives have a fitted effect of over 60% in size
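Huh7 reporter line, Rab9 promoter upstream of luciferase. Compound exposure 24 h at 37 °C in reduced-serum medium with 10% FBS. Read-out: luminescence.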
SMN2 splice enh: enhancers of SMN2 splice variant expression; Potency, µM (highest dose often 46.1 µM), most hits filed as activators; hit rate 2.8% among 210,000; HEK293 SMN2-luciferase splicing reporter, luminescence, 30-36 h; AID 1458; also: nearly all actives have a fitted effect of over 55% in size
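HEK293 cells carry an SMN2 […]–luciferase reporter in which exon 7 inclusion puts luciferase in frame. Cells were plated 10-12 h before compound addition, then incubated 30-36 h at 37C. ONE-Glo luminescence was read; sodium butyrate at 4.5 mM final served as control.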
FLuc modulator: counter-screen for miR-21 project: firefly luciferase inhibitors or activators; hit rate 6.9% among 360,000; purified FLuc, Km substrates, luminescence inhibition; Potency, µM (top dose mostly 57.5 µM), most hits filed as inhibitors; AID 588342; also: nearly all actives have a fitted effect of over 55% in size
Target sequence (P08659 whole entry, looked up): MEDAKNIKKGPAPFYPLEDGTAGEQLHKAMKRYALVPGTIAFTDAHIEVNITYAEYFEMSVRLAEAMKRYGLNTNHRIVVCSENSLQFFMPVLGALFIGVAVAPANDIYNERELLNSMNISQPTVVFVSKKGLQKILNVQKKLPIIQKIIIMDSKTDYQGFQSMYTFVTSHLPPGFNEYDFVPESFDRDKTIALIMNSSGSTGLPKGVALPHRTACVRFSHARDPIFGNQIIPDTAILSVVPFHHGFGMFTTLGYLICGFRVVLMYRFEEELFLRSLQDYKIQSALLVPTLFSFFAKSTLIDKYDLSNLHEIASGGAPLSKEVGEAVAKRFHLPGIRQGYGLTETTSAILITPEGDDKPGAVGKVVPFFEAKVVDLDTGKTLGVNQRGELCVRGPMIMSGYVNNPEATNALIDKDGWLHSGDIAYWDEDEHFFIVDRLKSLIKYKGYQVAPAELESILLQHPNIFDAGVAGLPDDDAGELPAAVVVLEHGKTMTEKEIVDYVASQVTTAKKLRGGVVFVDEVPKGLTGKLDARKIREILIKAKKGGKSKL
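Purified P. pyralis luciferase (10nM final) with 10uM D-luciferin and 10uM ATP (Km levels) in 50mM Tris acetate pH 7.5, 10mM Mg acetate, 0.01% Tween-20, 0.05% BSA; qHTS 6-point titration, ~60 µM downward; luminescence read.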
Of the large screens only hits and unclear results are named; the others gave an inactive call. Calls follow the shape of the dose curve; as a rule, active = well fitted curve in the direction sought with a large enough effect; inconclusive = small, poorly fitted or top-dose-only effect, or another doubt; inactive = no such curve, though single readings can be large; an effect the other way counts as inactive or inconclusive.

Cc1cc(NC(=O)CSc2nc(-c3ccc(Cl)cc3)cs2)no1	none
O=C(Nc1ccc(Nc2ccccc2)cc1)c1ccccc1F	ELG1 genotox inconclusive, NPC1 prom act inconclusive, Rab9 prom act inconclusive, FLuc modulator 12µM (no result: Luc counter, SMN2 splice enh)
O=C(CN1C(=O)S/C(=C/c2ccccn2)C1=O)N1CCOCC1	none (no result: Luc counter, SMN2 splice enh)
CCOc1ccc(C2C(C#N)=C(N)Oc3cc(C)[nH]c(=O)c32)cc1OC (centres undefined)	none (no result: Luc counter, SMN2 splice enh)
O=C(Oc1ccc2c(c1)OCO2)c1ccc(F)cc1Cl	Luc counter inconclusive, Rab9 prom act inconclusive, FLuc modulator 2.69µM
CCn1ccc(C(=O)NCCCN2CCCC2=O)n1	none (no result: Luc counter, SMN2 splice enh)
COc1ccc(Nc2nc(CN3CCOCC3)nc3sc4c(c23)CCC(C)C4)cc1OC (centres undefined)	none
CC1CCN(CCNC(=O)c2ccc(Cn3c(SCc4ccccc4)nc4cccnc43)cc2)CC1	FLuc modulator 12µM (no result: ELG1 genotox, NPC1 prom act, Luc counter, Rab9 prom act)
CCN(CC)S(=O)(=O)c1ccc(C(=O)Nc2ccc3c(c2)OCCO3)cc1	FLuc modulator inconclusive
CCOC(=O)c1c(C)[nH]c(C(=O)COC(=O)C2CC2)c1C	ELG1 genotox inconclusive, FLuc modulator 9.5µM (no result: Luc counter, SMN2 splice enh)
C=CCn1c(C)cc(C(=O)COC(=O)C2CC(=O)N(CCc3ccc(OC)c(OC)c3)C2)c1C (centres undefined)	none (no result: Luc counter, SMN2 splice enh)
COc1ccc(Nc2cc(C(=O)NCc3ccccc3OC)c3ccccc3n2)cc1	FLuc modulator 10.7µM (no result: ELG1 genotox, NPC1 prom act, Luc counter, Rab9 prom act, SMN2 splice enh)
CCOc1ccc(-c2cc(CCCC(=O)NCCc3ccc(SC)cc3)no2)cc1	FLuc modulator 12µM (no result: ELG1 genotox, NPC1 prom act, Luc counter, Rab9 prom act)
CCOC(=O)c1csc(NC(=O)COc2ccc(Cl)cc2Cl)n1	FLuc modulator 23.9µM
COc1ccccc1Cn1cc(C(=O)c2ccc(F)cc2)c(=O)c2cc3c(cc21)OCO3	none (no result: ELG1 genotox, NPC1 prom act, Luc counter, Rab9 prom act)
O=C(c1cc(-c2ccc(Cl)cc2)on1)N1CCCC1	ELG1 genotox 2.9µM, NPC1 prom act 0.56µM, Rab9 prom act 0.45µM, FLuc modulator 2.1µM (no result: Luc counter, SMN2 splice enh)
COCCn1c(C)cc(C(=O)COC(=O)c2cc3c(s2)CCC3)c1C	ELG1 genotox inconclusive, NPC1 prom act 3.55µM, Rab9 prom act 3.98µM, FLuc modulator 10.7µM
O=C(Nc1cccc(F)c1)c1ccc2c(c1)OCO2	ELG1 genotox 5.17µM, NPC1 prom act 2.82µM, Rab9 prom act 1.58µM, SMN2 splice enh 6.31µM, FLuc modulator 10.7µM
c1ccc(-c2nnnn2-c2ccccc2)cc1	none (no result: Luc counter, SMN2 splice enh)
CN(C)S(=O)(=O)c1cccc(NC(=O)COC(=O)/C=C/c2ccc3c(c2)OCO3)c1	FLuc modulator 12µM
O=C(Cn1nnc(-c2ccccc2NC(=O)c2ccco2)n1)NC1CCCCC1	none
S=c1nc2ccccc2c2nc(-c3ccccc3)[nH]n12	NPC1 prom act inconclusive, FLuc modulator 26.9µM
COc1ccc(OCC(=O)c2c(O)c3ccccc3oc2=O)cc1	FLuc modulator 17µM (no result: SMN2 splice enh)
NC(=O)C1CCN(c2nc(C3CC3)nc3c2nnn3Cc2ccccc2Cl)CC1	none
CC(C)C(=O)Nc1ccc(-c2nc3ncccc3o2)cc1	ELG1 genotox inconclusive, NPC1 prom act 0.5µM, Rab9 prom act 0.5µM, FLuc modulator 4.3µM (no result: Luc counter, SMN2 splice enh)
CCOC(=O)N/N=C\c1ccc([N+](=O)[O-])s1	none
CCCOc1ccc(C(CC(=O)O)NC(=O)c2sc3ccccc3c2Cl)cc1 (centres undefined)	FLuc modulator 15µM (no result: SMN2 splice enh)
O=C(Nc1ccc2c(c1)OCO2)c1n[nH]c(=O)c2ccccc12	ELG1 genotox inconclusive, NPC1 prom act 2.8µM, Rab9 prom act 3.5µM, FLuc modulator inconclusive (no result: Luc counter, SMN2 splice enh)
Cc1nn(-c2ccccc2)c(Cl)c1/C=N/NC(=O)c1ccco1	ELG1 genotox inconclusive, NPC1 prom act 3.16µM, Rab9 prom act 2.51µM, SMN2 splice enh 22.4µM, FLuc modulator 3.79µM
COc1ccccc1OCc1nc(-c2cccc(C)c2)no1	SMN2 splice enh inconclusive, FLuc modulator 8.5µM (no result: ELG1 genotox, NPC1 prom act, Luc counter, Rab9 prom act)
CCn1c(SCC(=O)Nc2nc(-c3ccc(C)cc3)cs2)nnc1-c1ccccc1O	FLuc modulator inconclusive
CCOC(=O)N/C(N)=N/c1nc2ccccc2s1	ELG1 genotox 4.1µM, NPC1 prom act 1.6µM, Rab9 prom act 3.2µM, SMN2 splice enh 11µM, FLuc modulator 5.4µM
COCCCNC(=O)c1cc(Nc2ccc(OC)cc2OC)nc2ccccc12	FLuc modulator 19µM (no result: Luc counter, SMN2 splice enh)
CC(C)Oc1ccc(C(=O)Nc2c(C(=O)Nc3cccc(F)c3)oc3ccccc23)cc1	FLuc modulator inconclusive (no result: ELG1 genotox, NPC1 prom act, Luc counter, Rab9 prom act)
CCOc1ccccc1NC(=O)CN1C(=O)CC(c2ccc(C)c(C)c2)=Nc2ccccc21	FLuc modulator 27µM (no result: ELG1 genotox, NPC1 prom act, Luc counter, Rab9 prom act, SMN2 splice enh)
O=C(Nc1cccc(-c2cnc3ccccc3n2)c1)c1ccncc1	FLuc modulator inconclusive
Cc1cccc(C)c1OCC(O)CN1CCN(c2ccccc2)CC1 (centres undefined)	none
Cc1cc(C)n(CCN(C)Cc2nc(Cc3ccccc3F)no2)n1	ELG1 genotox inconclusive, NPC1 prom act inconclusive, Rab9 prom act inconclusive, FLuc modulator 4.78µM (no result: SMN2 splice enh)
Cc1cccc(-n2nnnc2SCC(=O)c2cc(C)n(Cc3ccco3)c2C)c1	none
CCN1C(=NCCOC)N[C@@H](CCc2ccccc2)[C@H](C(=O)OC)[C@H]1C	none (no result: Luc counter, SMN2 splice enh)
COC(=O)c1ccc(NC(=S)NNC(=O)c2ccccc2)cc1	FLuc modulator 23.9µM (no result: SMN2 splice enh)
